Laboratory results: PubChem BioAssay (NCI)
Compounds without any hit were thinned out: in the full panel of roughly 83,000, 20% have a hit.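 Single-dose data. Exposure time 48 hours. Values below 10 considered active.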 Active and inactive are the calls of the source.

tested on: MDA-MB-468 breast; test: NCI-60 one-dose screen, 48 h (100 = growth as untreated, 0 = no growth, -100 = all killed); conditions: 10 µM unless noted

| Structure (SMILES) | growth |
| --- | --- |
| CN(C)CCCNc1c2ccc(Cl)cc2nc2c1oc1ccccc12 | -49.6% (active) |
| COc1ccc(/C=C/C(=O)Nc2ncnc3nc[nH]c23)cc1 | 95.3% (inactive) |
| [O-][n+]1c2ccccc2[n+]([O-])c2c3ccccc3[nH]c21 | -36.6% (active) |
| COc1ccc(/C=C/c2nc(N3CCOCC3)c3cc(F)c(F)cc3n2)cc1OC | -6.96% (active) |
| Oc1c(CN2CCCC2)cc(COCc2ccccc2)c2cccnc12 | -15.4% (active) |
| Cc1cc(=O)n(Nc2ccccc2)c(O)c1C#N | 108% (inactive) |
| C=C1C(=O)O[C@H]2[C@H]1CC/C(CNC(=O)c1c[nH]c3ccc(F)cc13)=C\CC[C@@]1(C)O[C@@H]21 | -55.8% (active) |
| COc1cccc(/C=C(/C)c2ccc3cccc(OC)c3[o+]2)c1O | 95.9% (inactive) |
| Cn1c(=O)[nH]c2ccccc2c1=O | 107% (inactive) |
| N#C/C(=C\c1ccc(Br)cc1)c1cc2ccccc2[nH]1 | 82.8% (inactive) |
| C=C(C)C(=O)O[C@H]1C[C@@]2(C)OC(=CC2=O)/C(C)=C\[C@H]2OC(=O)C(=C)[C@H]12 | -52.5% (active) |
| C#Cc1nc(/C=C/C(=O)NO)cs1 | 51.7% (inactive) |
| CCN1C(=O)N(CC)C2Nn3c(s/c(=C\c4cccc([N+](=O)[O-])c4)c3=O)=NC21 (stereo not given) | 28.8% (inactive) |
| COc1cc(COC(=O)CCCCC[P+](c2ccccc2)(c2ccccc2)c2ccccc2)c(OC)c2c1OCO2 | -2.4% (active) |
| Cc1ccc(NS(=O)(=O)c2ccc(-c3cnc(C4CC4)o3)cc2)cc1 | -0.814% (active) |
| Nc1n[nH]c2cccc(C#Cc3cccc(NC(=O)c4cccc(OC(F)(F)F)c4)c3)c12 | 106% (inactive) |
| CCc1cc2c(cc1Cl)nc1c(=O)[nH]c(=O)nc-1n2CCOCC(C)(C)C | 44.3% (inactive) |
| CC(C)(C)NC/C(=C\c1ccccc1)C(=O)c1ccccc1 | -50.5% (active) |
| N#CCc1csc(Cc2ccccc2)n1 | 107% (inactive) |
| O=[N+]([O-])c1ccc(-c2ncc(-c3ccc(O)cc3O)[nH]2)cc1 | 107% (inactive) |

| Structure (SMILES) | growth |
| --- | --- |
| COc1cc(C(=O)n2nc(-c3cc(OC)c(OC)c(OC)c3)nc2N)cc(OC)c1OC | 101% (inactive) |
| N/C(=N\c1nc2ccccc2[nH]1)NC(=O)Cc1cccc2ccccc12 | 79.8% (inactive) |
| O=C(CN1CCCCC1)Sc1nnc2sc3ccccc3n12 | 97.1% (inactive) |
| C[C@@H](O)[C@H]1C(=O)N2C(C(=O)O)=C(SCCN=CN)C[C@H]12 | -48.1% (active) |
| Cc1cccc(NC(=O)Nc2ccc(-n3cnc4cc(-c5ccc(O)cc5)ccc43)cc2)c1 | 38.4% (inactive) |
| Clc1cccc(Nc2nc(Nc3cnc4ccccc4c3)c3[nH]cnc3n2)c1 | 86% (inactive) |
| C/C(=N\NC(=O)CSc1nc2ccccc2c(=O)n1CCc1ccc(S(N)(=O)=O)cc1)c1ccc(Br)cc1 | 84.1% (inactive) |
| COc1cc(/C=N/n2cnc3oc(-c4ccccc4)cc3c2=N)cc(CN2CCCC2)c1O | 82% (inactive) |
| COc1cc(/C=C2\CCCC3=C2NC(N)=NC3c2cc(OC)c(OC)c(OC)c2)cc(OC)c1OC (stereo not given) | -70.9% (active) |
| Cc1nc2sc(C(=O)Nc3cccc(Cl)c3C)c(N)c2cc1C(=O)c1ccccc1 | -4.28% (active) |
| CCN1C/C(=N\S(=O)(=O)c2ccccc2)N(CC)C1=S | 97.7% (inactive) |
| CC(=O)c1c(C)[nH]c(-c2nc3ccc(N4CCN(C)CC4)cc3[nH]2)c1-c1ccccc1 | 24.1% (inactive) |
| Cc1cc2nc3[nH]c4ccccc4c3nc2cc1C | 97.5% (inactive) |
| CCCCOC(=O)c1ccc(NC(=O)CCl)cc1 | 50% (inactive) |
| COc1ccc(C2=CC(c3cc(OC)c(OC)c(OC)c3)NC(=O)N2)cc1OC (stereo not given) | -12.6% (active) |
| CCOc1cccc(/C=N/NC(=O)c2ccccc2Nc2ccnc(C(F)(F)F)c2)c1O | -23.6% (active) |
| O=c1[nH]c(CNc2ccc(NCc3c(-c4ccccc4)no[n+]3[O-])cc2)nc2c1cnn2-c1ccccc1 | 33.2% (inactive) |
| CCC(=C(c1ccc(OCCN(C)C)cc1)c1ccc(OCCN(C)C)cc1)c1ccc(Cl)cc1 | -82.8% (active) |
| CCOC(=O)C(COS(C)(=O)=O)(COS(C)(=O)=O)C(=O)OCC | 122% (inactive) |
| COc1ccc(C2C3=C(COC3=O)N(CCO)c3cc4c(cc32)OCO4)cc1OC (stereo not given) | 8.1% (active) |
